Drawing on PubChem BioAssay (NCI), this text covers growth inhibition for 39 compounds.

Compounds without any hit were thinned out: in the full panel of roughly 79,000, 15% have a hit. Values without a mark were called inactive. Active and inactive are the calls of the source. Cut-off read from the data, not from the text of the source: active = growth inhibition above about 70%; inactive = the rest.

This experiment is described as follows: NCI Yeast Anticancer Drug Screen. Data for the rad50 strain (AID 155).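 Note: 0% = growth of vehicle-only cultures of the same strain.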 Particulars: S. cerevisiae rad50 strain growth inhibition; at 5.0 µM (retest, dose inferred, filed as 0.5); hits give high values. In a few lines:
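Vehicle-treated cultures provide the reference for the growth inhibition reported for compound-exposed, repair-deficient yeast.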
Turning to `Cc1cccc(NC(=O)CCc2ccc(Cl)cc2)n1`, the growth inhibition was 2%.

Turning to `O=C(NNc1nc(-c2ccccc2)cs1)C(F)(F)F`, the growth inhibition is 83% (active).

Take `COc1ccc(C(=O)C(c2ccc(OC)cc2)C2(O)C(=O)Nc3c(Cl)cc(Cl)cc32)cc1` (centres undefined): the growth inhibition is 37%.

Regarding `CC(=O)NNc1nc(C)c(C(=O)NNC(=O)C(=O)Nc2ccc(Cl)c([N+](=O)[O-])c2)s1`, the growth inhibition is 34%.

Turning to `COc1ccc(Cc2cncc3c(O)c(OC)ccc23)cc1O`, the growth inhibition is -1%.

As for `Nc1ccccc1N=Nc1c(S(=O)(=O)O)cc2cc(S(=O)(=O)O)cc(O)c2c1O`, the growth inhibition is 17%.

Take `CCN(CC)c1c(C(=O)/C=C/c2ccc(OC)cc2)c(-c2ccccc2)nn(C)c1=O`: the growth inhibition is 17%.

Regarding `O=C(O)/C=C/c1ccc(Cl)c(Cl)c1`, the growth inhibition was 9%.

Regarding `CCC12C=CCN3CC[C@@]4(c5cc([C@@]6(C(=O)OC)C[C@@H]7CN(CCc8c6[nH]c6ccccc86)C[C@](O)(CC)C7)c(OC)cc5N(C)[C@H]4[C@@](O)(C(=O)OC)[C@@H]1OC(=O)CCCCCCCCCCCN1C(=O)C=CC1=O)[C@H]32` (some centres undefined), the growth inhibition was 16%.

As for `Cc1cc(C)c(Cc2cc(C(C)(C)C)cc(C)c2O)cc1Cc1cc(C(C)(C)C)cc(C)c1O`, the growth inhibition is -2%.

Turning to `COC(=O)C(=O)/C=C(/O)c1ccc(OC)cc1`, the growth inhibition is -16%.

As for `Oc1ccc2c(c1)OCC1c3ccccc3OC21` (centres undefined), the growth inhibition is 24%.

As for `Cc1cc(N2C(=O)CCSC2=S)c([N+](=O)[O-])cc1C`, the growth inhibition is 32%.

In the case of `CCCCCCC(C)S(=O)(=O)c1ccc(C)cc1` (centres undefined), the growth inhibition is 3%.

For the compound `S=c1sc2c(s1)SCCOCCOCCOCCS2`, the growth inhibition is -4%.

As for `N#Cc1cn(-c2c3ccccc3nc3ccccc23)c(=O)[nH]c1=O`, the growth inhibition is 16%.

As to `O=C1C=C(c2ccccc2)O/C1=C\C(=O)c1ccc(Cl)cc1`, the growth inhibition was 48%.

As to `O=c1[nH]c2cc(Cl)ccc2nc1/C=C(\O)c1ccc(N2CCN(c3ccc(/C(O)=C/c4nc5ccc(Cl)cc5[nH]c4=O)cc3)CC2)cc1`, the growth inhibition is 10%.

For `O=C1Oc2ccccc2C(=O)/C1=C/N1C(=O)/C(=C/c2ccccc2)NC1=S`, the growth inhibition is -23%.

Regarding `CN(C)/C=C(\C(=O)c1ccccc1)n1nc(-c2ccccc2)cc1-c1ccccc1`, the growth inhibition was 15%.

As for `O=C1C(=O)c2ccccc2C(O)=C1Sc1ccccc1`, the growth inhibition was 23%.

For `O=C(c1c(F)c(F)c(F)c(F)c1F)n1c(=S)n(C(=O)c2c(F)c(F)c(F)c(F)c2F)c2ccccc21`, the growth inhibition was 11%.

With `CCCCNCCC1(c2ccccc2)C(=O)Oc2ccccc21` (centres undefined), the growth inhibition was -5%.

In the case of `COc1cc(/C=C/c2cc[n+](C)cc2)ccc1O`, the growth inhibition was -11%.

For `c1ccc(-c2ccc(-c3ccc(C4=NCCN4)cc3)o2)cc1`, the growth inhibition is 13%.

Turning to `CCCCCCCCCCCCCCNC(=O)C[N+](C)(C)Cc1ccccc1`, the growth inhibition is 99% (active).

On to `NC(CSSCC(N)C(=O)Nc1ccc2ccccc2c1)C(=O)Nc1ccc2ccccc2c1` (centres undefined), for which the growth inhibition was 42%.

For `O=C(OCc1ccccc1)C(O)c1ccccc1` (centres undefined), the growth inhibition is -2%.

For the compound `CC(=O)CC1(O)C(=O)Nc2ccc(Br)cc21` (centres undefined), the growth inhibition was 1%.

For `S=C(S)NCCN1CCNCC1`, the growth inhibition is 9%.

On to `CCCCCCCC(=O)N1CCCCC1CC` (centres undefined), for which the growth inhibition was -142%.

Regarding `O=C1CCCC1C(=O)OC1CCCC1` (centres undefined), the growth inhibition was 42%.

Turning to `CCN1CCC(O)(/C=C/c2cccc(C)c2)C(C(=O)/C=C/c2cccc(C)c2)C1` (centres undefined), the growth inhibition is 42%.

Take `O=C(SCCCc1ccccc1)c1cc([N+](=O)[O-])cc([N+](=O)[O-])c1`: the growth inhibition was 98% (active).

For `O=C1C(=O)C2CC3(CC1N2Cc1ccccc1)OCCO3`, the growth inhibition was 11%.

With `CNc1cc(SC)nc(N)n1`, the growth inhibition is 3%.

As to `Clc1ccc(Cl)c(SCCCN2CCNCC2)c1`, the growth inhibition is 36%.

Turning to `CC(C)C(Cl)CC/C(CBr)=C(\Cl)CCl` (centres undefined), the growth inhibition is 28%.

On to `O=C(O)CNc1ccc2c(c1)Cc1cc(Br)ccc1-2`, for which the growth inhibition was 19%.
